# Source: PubChem BioAssay AID1240 (Sanford-Burnham Center for Chemical Genomics, 2008)
# The campaign covered roughly 50,000 compounds. About 800 (1.6%) showed an effect of 50% or more. The entries come from a sample that favours strong results as a whole.
# Target: Bcl-2-like protein 10 (Homo sapiens) (UniProt Q9HD36)
# Experiment: Phenotype converters, Bcl-B/TR3 peptide binding displacement, primary biochemical FP (AID 1240);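 also: 0% = Bcl-B with tracer peptide and DMSO and 100% = tracer peptide lacking Bcl-B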
# Details: GST-Bcl-B / FITC-TR3 peptide fluorescence polarization; stronger effect = higher value; compound at 3.75 mg/L
# Chain of Bcl-2-like protein 10 (Homo sapiens) (Q9HD36 whole entry, looked up): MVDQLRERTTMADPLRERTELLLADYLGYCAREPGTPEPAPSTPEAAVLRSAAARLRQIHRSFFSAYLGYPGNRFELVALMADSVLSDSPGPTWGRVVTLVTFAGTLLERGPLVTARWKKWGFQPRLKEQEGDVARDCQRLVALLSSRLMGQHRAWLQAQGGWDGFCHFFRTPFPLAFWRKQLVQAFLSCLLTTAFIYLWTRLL
row,Structure (SMILES),displacement [%]
1,Cc1ccc(NS(=O)(=O)c2cccc([N+](=O)[O-])c2)cc1Cl,-0.2
2,COC(=O)C1=CN(Cc2ccc(OC)cc2)C=C(C(=O)OC)C1c1cccs1,2.9
3,COc1cc2c(cc1NCc1cccc([N+](=O)[O-])c1)oc1ccccc12,-6.6
4,Cc1cc([N+](=O)[O-])ccc1-c1ccc(C(=O)Nc2ccc(Cl)cc2)o1,45.8
5,CCOc1cc(C(=S)N2CCOCC2)ccc1OC(=O)c1cccc([N+](=O)[O-])c1,8.7
6,CNCCOc1nc(-c2ccccc2)cc(-c2ccccc2)n1,-7.8
7,O=C1c2cccc3c(N4CCCCC4)ccc(c23)C(=O)N1c1ccc(Cl)cc1,5.7
8,O=C(COc1ccccc1Cl)Nc1ccc2oc(-c3ccncc3)nc2c1,136
9,CCOc1ccc2nc(SC)nc(C)c2c1,-3.6
10,COc1cc(/C=C2/SC(=S)N(CCC(=O)O)C2=O)cc(Br)c1O,-13.7
11,COc1ccc(N2C(=O)NC(=O)/C(=C/c3cn(CCOc4ccccc4OC)c4ccccc34)C2=O)cc1,87.6
12,Nc1c(C(=O)C2CC2)sc2nc(-c3cccs3)cc(C(F)(F)F)c12,52.1
13,Cc1ccc2nsnc2c1NC(=O)c1ccc(-c2ccc([N+](=O)[O-])cc2)o1,16.6
14,COC(=O)C1=C(C)N(c2ccccc2F)C(=O)/C1=C\c1ccccc1F,112
15,O=c1/c(=C\c2cccc(OS(=O)(=O)c3cccc([N+](=O)[O-])c3)c2)sc2nc3ccccc3n12,101
16,COc1cc(C(=O)NN2C(=O)/C(=C/c3ccc(OC)c(OC)c3)SC2=S)ccc1O,-28.1
17,CC(/C=C/c1ccc(N(C)C)cc1)=N\N=C(/N)SC1CC(=O)N(c2ccc(F)cc2)C1=O (stereo not given),-8.3
18,COc1ccc(-n2c(O)c(C=NCc3ccc(F)cc3)c(=O)[nH]c2=O)cc1,12.4
19,C=CCOc1ccc(/C=C2/C(=O)NC(=O)N(c3ccc(C)cc3)C2=O)cc1OCC,-2.8
20,O=C(Nc1ccc2c(c1)OCO2)C(=O)Nc1ccc2c(c1)OCO2,21.3
21,COc1ccc(OCCCCN2CCN(C)CC2)cc1,-5.8
22,CCOC(=O)C1=C(O)/C(=C/c2ccccc2)SC1=Nc1cccc2ccccc12,14.5
23,COc1c(Cl)cc(C(=O)Nc2c(C)cccc2C)cc1Cl,6.7
24,Cc1ccc(-n2c(O)c(/C=N/n3cnnc3)c3ccccc3c2=O)cc1,5.8
25,Cc1ccc(C2=NC(=O)/C(=C/c3ccc4c(c3)OCO4)S2)cc1,0.5
